# Laboratory results: PubChem BioAssay AID1508600 (Functional Genomics Laboratory (NCATS/FGL), 2020)
# The campaign covered roughly 53,000 sequences. About 3,700 (7%) were called active.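 Rule for the calls: active = gene knockdowns whose robust z-score for IL-1 alpha signal is at least 2 or at most -2, so actives lie on both sides; inactive = the rest.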 Only a selection was taken, and actives are over-represented in it overall.
# Test: Components of the Cytosolic LPS Sensing Pathway: Gene Identification via Genome-wide siRNA Screen;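 note: robust z of the log signal after scaling to non-targeting control siRNA wells of the plate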
# Conditions: RAW264.7 macrophages, IL-1a HTRF, actives lie on both sides, screened at 100 nM (by protocol), cells primed 5 h with Pam3CSK4 first
# Outline: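 RAW264.7 mouse macrophages reverse-transfected with single siRNAs (100 nM final) for 48h, primed with Pam3CSK4 for 5 hours, then transfected with LipidA for 24 hour. Supernatant IL-1a read by HTRF; values normalized to negative-control median, log-transformed robust z-scores.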
row,Sequence,z-score
1,GCCUUAAUGCUUCAAGGUGTT against Hspd1,0.021 (inactive)
2,GGCCAUAGUCCUGUUCACCTT against Nr2f2,0.492 (inactive)
3,GCAUAUGGAUAAGAUUGUUTT against Efr3a,-0.363 (inactive)
4,GAAAAAUCAUGAAGCCAUATT against Olfr203,-0.0109 (inactive)
5,GGAGACUUCAGCACCUUUGTT against C4a,0.455 (inactive)
6,GGUACUAGAUGACAAAAACTT against Cfap20,0.436 (inactive)
7,GCUGGUAGCAUUCUUAUCCTT against Xylt2,0.529 (inactive)
8,GACCUACCAGAUGAAGGUCTT against Vmn1r28,0.29 (inactive)
9,GGACGAGGAGUACGAGCAATT against Nfkbia,2.6 (active)
10,GCAGGUACUAUUUGUGACGTT against Olfr30,1.07 (inactive)
11,CCCGAACCUUAGUAAAUGUTT against Psmd8,0.308 (inactive)
12,GGAGAUGAGCUGUAUGUGATT against Nudt19,0.862 (inactive)
13,CCUUAUUUGUCCAUAAAAGTT against Pkdrej,2.43 (active)
14,GCUUACCAGAUUGUAUGUATT against Mrgpra1,0.533 (inactive)
15,GCUACUCUCGCCUGUUACATT against Dcaf12,0.0053 (inactive)
16,GGACGUGUACAUUGUCAAGTT against Unc5a,2.07 (active)
17,GCAGGAUUGAAACAUGUAUTT against Tcl1b3,-0.298 (inactive)
18,GCCAUUCUCCAACAAUCGATT against Evc,-1.69 (inactive)
19,GGAAGACUCACGGCUCAAATT against Ccdc124,-1.48 (inactive)
20,GGUUAUCCAGAGAGAAGGATT against Asxl2,0.399 (inactive)
21,GGCUCUUCCAACAGUUCUUTT against Grk1,2.07 (active)
22,GGAAAACAGCUUUGAUUGGTT against Tmem232,0.868 (inactive)
23,GGAUCUUGAAGCCAAAUACTT against Ccdc127,2.56 (active)

row,Sequence,z-score
1,CCAUCUUGACACCCAAACUTT against Olfr170,-3.09 (active)
2,CCAUUUGACAAGACUGCCATT against Ppp6r1,0.921 (inactive)
3,GGCACAAAGCAAGAUUACCTT against Cebpz,0.422 (inactive)
4,GGACACUUACGUCAUCGAGTT against Rtca,-0.814 (inactive)
5,GCACAUCACAAGAAUUACUTT against Lhfpl1,-0.0486 (inactive)
6,GCCCGUUCCACUUUUGGAGTT against Nedd1,2.2 (active)
7,CCCUAGAGAUGGUGGGUCUTT against Olfr934,-0.484 (inactive)
8,CCUGUGGGACUCAAUGUUGTT against 2310039H08Rik,-0.722 (inactive)
9,GCACUGAACUUUCCUGACCTT against Ppdpf,1.78 (inactive)
10,GGUGGUCUGAUCGUAGACATT against Lrrc61,0.672 (inactive)
11,GGAGCAUAUACAACUCAGCTT against Dis3l,0.1 (inactive)
12,GGUCGUGAUAAACAUAUCATT against Cep85,-1.1 (inactive)
13,GGUGACACUCAAGGUGUCATT against Ldlrap1,2.23 (active)
14,GGAUCAGGAAGGAUUCGGATT against Zfp84,-1.01 (inactive)
15,GGAGAGGAGUUCUUCAUUCTT against Adamts1,-1.38 (inactive)
16,GGUCAAAGAGUUCUGUGAATT against Ppp2r1a,-0.79 (inactive)
17,GGUUGUGAGUGAGAACACUTT against Prss35,0.738 (inactive)
18,CCGCACCAUUCAGCUUUUUTT against Mmgt2,0.446 (inactive)
19,GGUUGUAGGAAGAAGAGAATT against Olfr957,-0.798 (inactive)
20,CCCACAGGGAUUUAUUUAUTT against Slc37a1,-0.362 (inactive)
21,GGCUGCUAAUUGGAUUUUUTT against Ccnj,-0.936 (inactive)
22,GGCUUAACAGAGAAACACCTT against Lrrc49,0.563 (inactive)
23,GCGGCUAAUUCGUUCUUUCTT against Atp8a1,0.708 (inactive)

row,Sequence,z-score
1,GGUUUCAAGAAAGAUAUGATT against Cntnap5b,-0.891 (inactive)
2,GGUCCUUCGUAGUUGUGGUTT against Sp110,1.33 (inactive)
3,CCACUGUUACCAUUAUAAUTT against Pramel4,-0.594 (inactive)
4,GGUGUGGAAGUCAGUUUAATT against Serpinb3a,2.53 (active)
5,GGAACAUCUUCAAAGAAGATT against Minar1,-0.963 (inactive)
6,GGGCUGACCAGUUUGAGUATT against Polr2h,-2.7 (active)
7,GGAGAUCCGAGUGAGGAAUTT against Eif3b,2.91 (active)
8,GGACUUGAACAACUUACAATT against Plcb1,2.37 (active)
9,GGUCUACCAUGACACACGUTT against Prrg2,0.519 (inactive)
10,GGAGAUACUAUGUUGCAUUTT against Fgf9,0.537 (inactive)
11,GCAAAAUGGUUCCUUUGGATT against Sec24c,-0.396 (inactive)
12,CGCAGAGUUAAUUUCUUGUTT against Rchy1,0.995 (inactive)
13,GCUUUAGAACAGAGGGUUATT against Scd4,0.989 (inactive)
14,GGGCAAAAGCUGUUACAAGTT against Ahrr,-0.0958 (inactive)
15,CCUGAACGACAGAUUGGCATT against Krt20,-0.697 (inactive)
16,CCGAUCACUCAUGGUUGACTT against Sra1,0.565 (inactive)
17,GCGCAAACUUUAAUAACACTT against Zkscan1,0.604 (inactive)
18,GGAUACAGCAGUACAAAUGTT against Ces2c,-0.135 (inactive)
19,GGUGCAAAUGUUCUCAUCUTT against Mfsd4b1,2.11 (active)
20,GGAAUGAUUUUUGUUUGCUTT against Sf3b3,-1.6 (inactive)
21,GGCCUGAAGCAGCUUAUCUTT against Chad,-1.56 (inactive)
22,AUAAGGAUGUCCAUCUUGCTT against Olfr884,-1.17 (inactive)
23,CGGGCUGAAUGUGUUUGUGTT against Slc10a4,2.62 (active)
